Source: PubChem BioAssay
Calls of active or inactive are those of the source.

Columns and labels:
Albumin (Bos taurus) = Albumin (Bos taurus) (UniProt P02769); test: bovine serum albumin binders on microarray, profiling panel, artefact control for SMM control protein annotation, biochemical, small-molecule microarray, Alexa647 label, 635/667 nm fluorescence (AID 1118); conditions: BSA-A647 binding, fluorescence 635 nm, higher = more signal;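 further: score merges 667 nm emission intensity and signal-to-noise per printed compound spot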
[1] = small-molecule microarray binders of probe aXIP, primary screen, biochemical, NeuroSMM set, 635/667 nm fluorescence (AID 1119); conditions: higher = more signal, called active from +8 up or from −8 down;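 further: probe is the protein aXip251-270 applied at 1 µg/mL to compound-printed slides; binding of probe to printed compounds measured as 667 nm fluorescence plus signal to noise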
[2] = small-molecule binders of probe aNOTCH3, primary screen, biochemical, small-molecule microarray, 635/667 nm fluorescence (AID 1120); conditions: higher = more signal;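 further: probe is a biotin-tagged antibody raised against NOTCH3 rather than NOTCH3 protein; score merges spot fluorescence near 667 nm with spot signal to noise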
[3] = small-molecule binders of probe aNOTCH2, primary screen, biochemical, small-molecule microarray, 635/667 nm fluorescence (AID 1121); conditions: higher = more signal;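 further: score merges feature fluorescence read at 667 nm with its signal to noise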
[4] = target: Carbonic anhydrase 2 (Homo sapiens) (UniProt P00918); test: CAII small-molecule binders, profiling panel, biochemical, small-molecule microarray, Alexa647-labelled CAII (AID 1122); conditions: CAII-A647 binding fluorescence, higher = more signal
[5] = COS7 lysate on small-molecule microarray, probe aHis, 635 nm (AID 1123); conditions: COS7 cell lysate, fluorescence, higher = more signal;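 further: z-score combines 667nm fluorescence intensity with signal-to-noise per printed compound spot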
[6] = compound binding in COS7 lysate, probe aLAP1, primary screen, cell lysate, small-molecule microarray (AID 1124); conditions: probe aLAP1, fluorescence, higher = more signal;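 further: lysate comes from COS7 cells expressing LAP1 and is applied at 0.3 µg/mL; score merges spot fluorescence near 667 nm with signal-to-noise over triplicate slides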
Sam68 (KHDRBS1) = test: Sam68 small-molecule binders, primary screen, biochemical, small-molecule microarray, 635 nm fluorescence (AID 1125); conditions: small-molecule microarray binding, higher = more signal;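 further: score merges 667 nm channel intensity with signal to noise over triplicate slides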
[7] = tested on: Chordin-like protein 2 (CHRDL2); test: CHRDL2 small-molecule binders, primary screen, biochemical, small-molecule microarray, 635 nm fluorescence (AID 1126); conditions: small-molecule microarray binding, fluorescence 635 nm; higher = more signal;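 further: printed compound slides probed with Chrdl2 protein at 4 µg/mL for 1 h at 4 C; score merges 667 nm emission intensity with signal to noise over three replicate slides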
[8] = target: Concanavalin-A (Canavalia ensiformis) (UniProt P02866); test: ConA small-molecule binders, primary screen, artefact control for SMM control protein annotation, biochemical, small-molecule microarray, Alexa647 label, 635 nm (AID 1127); conditions: ConA-A647 binding fluorescence, higher = more signal;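 further: z combines 667 nm emission intensity with signal-to-noise across three replicate slides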
[9] = anti-His antibody binders, primary screen, artefact control for SMM control protein annotation, biochemical, small-molecule microarray, 635 nm fluorescence (AID 1128); conditions: anti-His Alexa647 antibody binding, higher = more signal;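 further: score merges feature fluorescence with signal-to-noise for each printed compound spot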
[10] = tested on: Human papillomavirus type 1a E7 protein (residues 1-88); test: HPV1a E7 small-molecule binders, primary screen, biochemical, small-molecule microarray, residues 1-88, 635 nm (AID 1129); conditions: small-molecule microarray binding, fluorescence 635 nm; higher = more signal
[11] = target: Focal adhesion kinase 1 (Homo sapiens) (UniProt Q05397); test: small-molecule microarray binders of FAK, primary screen, biochemical, 635/667 nm fluorescence, BSA, DTT (AID 1130); conditions: PTK2 binding, 635 nm fluorescence, higher = more signal;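 further: composite of spot emission at 667 nm and signal to noise over triplicate slides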
[12] = tested on: Fibrinogen (Alexa647-labelled); test: fibrinogen binders on compound microarrays, profiling panel, artefact control for SMM control-protein annotation, biochemical, small-molecule microarray, 635/667 nm fluorescence (AID 1131); conditions: fibrinogen-A647 binding fluorescence, higher = more signal;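 further: z-score merges 667 nm fluorescence with per-spot signal-to-noise over triplicate slides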
[13] = target: Follistatin (Homo sapiens) (UniProt P19883); test: follistatin binders on small-molecule microarrays, primary screen, biochemical, small-molecule microarray, 635/667 nm fluorescence (AID 1132); conditions: FST binding, 635 nm fluorescence, higher = more signal
[14] = target: Fibroblast growth factor 2 (Homo sapiens) (UniProt P09038); test: FGF2 binders on small-molecule microarrays, primary screen, biochemical, small-molecule microarray, 635/667 nm fluorescence (AID 1133); conditions: small-molecule microarray binding, FGF2, fluorescence 635/667; higher = more signal
[15] = mitochondrial membrane potential change in A549 cells, profiling panel, cell-based, JC-1 fluorescence, basal, 24 h, 100 nL (AID 1138); conditions: higher = more signal;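 further: A549 lung adenocarcinoma cells under basal conditions with no added stimulus; test concentration not given here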
Lefty1 = Lefty1 binders on small-molecule microarrays, primary screen, biochemical, small-molecule microarray, 635/667 nm fluorescence (AID 1139); conditions: small-molecule microarray binding, fluorescence 635/667; higher = more signal
[16] = tested on: wheat germ agglutinin (Triticum aestivum), Alexa647-labelled; test: wheat germ agglutinin binders on compound microarrays, profiling panel, artefact control for SMM control-protein annotation, biochemical, small-molecule microarray, 635/667 nm fluorescence (AID 1140); conditions: WGA-A647 binding, 635 nm fluorescence, higher = more signal;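 further: score merges 667 nm feature emission with signal to noise over triplicate slides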
[17] = target: Luciferin 4-monooxygenase (Photinus pyralis) (UniProt P08659); test: firefly luciferase enzyme inhibitors, primary screen, biochemical, luminescence, purified enzyme, 2006 set (AID 1141); conditions: SteadyGlo luminescence, 30 min, higher = more signal, called active from +8 up or from −8 down;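 further: cell-free assay with purified firefly luciferase at 100 ng per well in PBS; test concentration not given here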
Sequence of Luciferin 4-monooxygenase (Photinus pyralis) (P08659 whole entry, looked up): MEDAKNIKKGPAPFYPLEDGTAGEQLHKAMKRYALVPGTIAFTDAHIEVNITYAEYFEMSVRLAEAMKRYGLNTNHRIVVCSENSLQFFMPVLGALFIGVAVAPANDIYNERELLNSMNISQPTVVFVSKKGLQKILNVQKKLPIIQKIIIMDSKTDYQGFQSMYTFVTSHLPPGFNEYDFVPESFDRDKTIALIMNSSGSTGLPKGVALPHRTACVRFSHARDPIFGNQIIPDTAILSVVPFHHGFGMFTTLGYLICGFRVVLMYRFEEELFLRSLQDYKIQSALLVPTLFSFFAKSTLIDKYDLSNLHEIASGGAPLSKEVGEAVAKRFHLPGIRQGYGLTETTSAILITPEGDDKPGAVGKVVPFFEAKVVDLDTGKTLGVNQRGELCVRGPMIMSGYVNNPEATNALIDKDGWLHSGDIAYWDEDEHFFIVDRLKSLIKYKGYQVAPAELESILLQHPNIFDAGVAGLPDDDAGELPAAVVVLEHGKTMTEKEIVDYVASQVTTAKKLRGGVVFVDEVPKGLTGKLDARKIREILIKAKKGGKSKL

Sequence of Fibroblast growth factor 2 (Homo sapiens) (P09038 whole entry, looked up): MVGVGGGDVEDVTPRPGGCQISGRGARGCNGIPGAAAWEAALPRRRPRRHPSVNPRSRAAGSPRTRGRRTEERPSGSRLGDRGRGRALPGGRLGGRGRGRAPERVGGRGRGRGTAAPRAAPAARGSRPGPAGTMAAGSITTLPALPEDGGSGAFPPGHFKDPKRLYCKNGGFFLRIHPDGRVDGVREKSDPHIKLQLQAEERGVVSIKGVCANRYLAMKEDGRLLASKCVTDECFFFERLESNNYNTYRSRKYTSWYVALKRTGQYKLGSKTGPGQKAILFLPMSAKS
Sequence of Albumin (Bos taurus) (P02769 whole entry, looked up): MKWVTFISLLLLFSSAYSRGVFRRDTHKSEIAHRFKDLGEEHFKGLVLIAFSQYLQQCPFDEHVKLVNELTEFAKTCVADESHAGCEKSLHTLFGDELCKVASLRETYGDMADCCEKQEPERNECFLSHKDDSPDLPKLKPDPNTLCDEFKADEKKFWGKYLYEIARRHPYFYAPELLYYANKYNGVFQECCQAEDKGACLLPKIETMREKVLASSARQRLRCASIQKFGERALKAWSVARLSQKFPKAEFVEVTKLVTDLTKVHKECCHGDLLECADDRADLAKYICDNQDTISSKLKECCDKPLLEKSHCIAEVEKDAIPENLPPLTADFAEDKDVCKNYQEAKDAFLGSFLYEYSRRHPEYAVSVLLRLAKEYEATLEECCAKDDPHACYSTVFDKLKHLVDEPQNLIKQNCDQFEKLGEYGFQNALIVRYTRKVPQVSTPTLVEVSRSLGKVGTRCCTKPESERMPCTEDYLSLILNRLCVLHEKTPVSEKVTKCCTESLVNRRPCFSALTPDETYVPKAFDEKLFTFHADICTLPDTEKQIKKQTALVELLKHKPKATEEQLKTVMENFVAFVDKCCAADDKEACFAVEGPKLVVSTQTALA
Sequence of Concanavalin-A (Canavalia ensiformis) (P02866 whole entry, looked up): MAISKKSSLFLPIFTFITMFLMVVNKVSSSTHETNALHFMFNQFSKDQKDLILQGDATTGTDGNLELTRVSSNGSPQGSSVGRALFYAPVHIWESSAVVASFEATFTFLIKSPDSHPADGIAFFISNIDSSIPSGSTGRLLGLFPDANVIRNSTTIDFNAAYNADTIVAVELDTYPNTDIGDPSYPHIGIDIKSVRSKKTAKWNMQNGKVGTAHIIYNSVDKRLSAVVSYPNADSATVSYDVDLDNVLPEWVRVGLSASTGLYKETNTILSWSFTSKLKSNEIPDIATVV
Sequence of Focal adhesion kinase 1 (Homo sapiens) (Q05397 whole entry, looked up): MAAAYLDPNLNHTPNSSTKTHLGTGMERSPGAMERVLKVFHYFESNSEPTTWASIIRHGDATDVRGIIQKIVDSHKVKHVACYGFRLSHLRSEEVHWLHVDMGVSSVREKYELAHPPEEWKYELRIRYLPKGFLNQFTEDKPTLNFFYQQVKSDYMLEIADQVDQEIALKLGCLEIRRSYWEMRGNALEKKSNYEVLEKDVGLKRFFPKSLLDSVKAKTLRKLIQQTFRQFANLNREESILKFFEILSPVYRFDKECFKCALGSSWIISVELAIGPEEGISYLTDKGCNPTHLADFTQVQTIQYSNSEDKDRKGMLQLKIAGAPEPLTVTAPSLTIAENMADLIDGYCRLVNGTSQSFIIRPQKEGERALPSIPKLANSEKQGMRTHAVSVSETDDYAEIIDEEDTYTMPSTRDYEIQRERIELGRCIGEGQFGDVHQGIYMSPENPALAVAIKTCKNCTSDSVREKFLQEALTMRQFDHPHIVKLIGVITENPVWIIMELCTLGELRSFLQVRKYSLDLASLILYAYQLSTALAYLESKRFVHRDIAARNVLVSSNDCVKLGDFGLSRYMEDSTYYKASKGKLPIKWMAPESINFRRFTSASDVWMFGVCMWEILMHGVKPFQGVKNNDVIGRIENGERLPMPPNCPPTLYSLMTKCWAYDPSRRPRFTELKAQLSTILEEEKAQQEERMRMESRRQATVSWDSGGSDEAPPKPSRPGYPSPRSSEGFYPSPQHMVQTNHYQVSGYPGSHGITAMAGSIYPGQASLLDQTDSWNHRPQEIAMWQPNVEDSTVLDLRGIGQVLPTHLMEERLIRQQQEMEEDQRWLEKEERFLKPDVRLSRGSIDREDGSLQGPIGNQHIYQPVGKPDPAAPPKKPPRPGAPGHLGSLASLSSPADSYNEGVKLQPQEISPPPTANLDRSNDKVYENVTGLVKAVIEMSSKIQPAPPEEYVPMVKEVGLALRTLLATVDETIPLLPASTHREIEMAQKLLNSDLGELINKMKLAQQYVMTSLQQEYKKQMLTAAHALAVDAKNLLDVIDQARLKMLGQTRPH
Sequence of Follistatin (Homo sapiens) (P19883 whole entry, looked up): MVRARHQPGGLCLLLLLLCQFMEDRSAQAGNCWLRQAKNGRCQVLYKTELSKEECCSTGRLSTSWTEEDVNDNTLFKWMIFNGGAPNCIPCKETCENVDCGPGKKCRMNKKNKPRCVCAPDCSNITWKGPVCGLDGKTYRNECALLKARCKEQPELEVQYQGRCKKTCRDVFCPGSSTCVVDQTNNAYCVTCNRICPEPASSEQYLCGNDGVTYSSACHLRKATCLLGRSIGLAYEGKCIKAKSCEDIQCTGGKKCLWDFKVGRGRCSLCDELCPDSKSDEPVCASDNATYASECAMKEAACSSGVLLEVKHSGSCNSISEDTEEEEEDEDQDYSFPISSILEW

| Structure (SMILES) | composite z-score (Albumin (Bos taurus)) | composite Z-score [1] | composite z-score [2] | composite z-score [3] | composite z-score [4] | composite z-score [5] | composite z-score [6] | composite z-score (Sam68 (KHDRBS1)) | composite z-score [7] | composite z-score [8] | composite z-score [9] | composite z-score [10] | composite z-score [11] | composite z-score [12] | composite z-score [13] | composite z-score [14] | z-score [15] | composite z-score (Lefty1) | composite z-score [16] | z-score [17] |
| --- | --- | --- | --- | --- | --- | --- | --- | --- | --- | --- | --- | --- | --- | --- | --- | --- | --- | --- | --- | --- |
| CC1CC/C=C\[C@H]2OC34C=CCN(c5ccc6ccccc6c5)C(=O)[C@H]3N(CCO)C(=O)[C@@H]4C2C(=O)O1 (stereo not given in full) | 0.653 | 0.0214 (inactive) | -0.19 | -0.0903 | 0.829 | 0.275 | 0.758 | 0.0573 | -0.628 | -1.12 | -0.9 | -0.898 | -0.645 | -0.0601 | -0.839 | -0.467 | -0.245 | -0.708 | 1.03 | 0.288 (inactive) |
| C=C(/C(=C/C[C@H](OC(=O)c1ccncc1)c1ccc(OCCO)cc1)c1cc(C(=O)OC)ccc1OC)C(C)C | 0.605 | -0.0856 (inactive) | -0.0362 | -0.135 | 0.514 | 1.15 | 0.284 | 0.516 | -0.0985 | 0.985 | 0.785 | 1 | 0.359 | 0.821 | 0.789 | 0.494 | -0.228 | 0.546 | 0.681 | -0.357 (inactive) |
| CN1C(=O)C2C=CC(C(O)C=Cc3ccc([N+](=O)[O-])cc3)N(Nc3ccccc3)C2C1=O (stereo not given) | 0.988 | 0.268 (inactive) | 0.255 | -0.0894 | 0.624 | 1.21 | 0.19 | 1.3 | 0.674 | 0.988 | 1.26 | 1.24 | 0.198 | 1.01 | 1.1 | 0.028 | 0.509 | 0.637 | 0.289 | -1.02 (inactive) |
| COCC(=C=CC[C@@H](O)c1ccc(OCCO)cc1)C[C@@H](O)c1ccccn1 | 0.762 | -0.628 (inactive) | -0.0947 | -0.157 | 0.532 | 0.528 | -0.517 | 0.472 | 0.141 | 0.403 | 2.32 | -0.14 | 0.359 | 0.792 | 0.979 | 0.249 | 0.0965 | 0.517 | 0.643 | -0.501 (inactive) |
| Cc1ccc(C2C3C(=O)CC4C(=O)N(c5ccccc5)C(=O)C4C3CN2S(=O)(=O)c2ccc(C)cc2)cc1 (stereo not given) | 0.684 | -0.0384 (inactive) | 0.469 | 0.603 | 0.539 | 2.17 | 0.362 | 1.17 | -0.479 | 0.671 | 1.16 | 1.24 | -0.177 | 0.403 | 0.24 | 0.294 | -0.112 | 0.0507 | 0.912 | 0.732 (inactive) |
| O=C1OCCC=C[C@H]2OC34C=CCN(c5ccc(Cl)cc5)C(=O)[C@H]3N(CCCO)C(=O)[C@@H]4C12 (stereo not given in full) | -0.989 | -0.118 (inactive) | -0.237 | -0.186 | 0.268 | -0.714 | 0.27 | -1.21 | -0.406 | -0.295 | -0.598 | -1.88 | -0.22 | -0.867 | -0.0633 | -0.584 | 0.0491 | 0.196 | -0.0198 | -0.352 (inactive) |
| CCCCC(=C=CC[C@@H](O)c1cccc(OCCO)c1)C[C@@H](O)c1ccccn1 | 0.416 | 0.216 (inactive) | -0.0881 | -0.172 | 0.7 | 0.617 | 0.651 | 1.29 | 0.263 | 0.664 | 2.56 | 0.873 | -0.204 | 0.837 | 1.31 | 0.605 | 0.0206 | 1.2 | 0.26 | 0.0494 (inactive) |
| N#Cc1ccc(C(O)C2C=CC3C(=O)N(c4ccccc4)C(=O)C3N2Nc2ccccc2F)cc1 (stereo not given) | 1.01 | -0.187 (inactive) | 0.173 | -0.0771 | 0.675 | 1.99 | 0.555 | 0.864 | -0.284 | 0.883 | 2.59 | 1.05 | 0.152 | 0.97 | 0.269 | 0.191 | 0.0535 | 0.284 | 0.144 | 1.79 (inactive) |
| C=CCC(OC(C)=O)[C@@H]1[C@@H](N(Cc2cc3ccccc3o2)C(=O)Cc2ccc(OC)cc2)c2cc(OCCCO)ccc2N1C(=O)c1ccc2ccccc2c1 (stereo not given in full) | 0.234 | 0.39 (inactive) | -0.0485 | -0.0652 | 0.386 | 0.13 | 0.16 | -0.427 | -0.257 | -0.439 | 0.19 | -0.491 | 0.115 | -1.19 | 0.2 | -0.568 | -0.319 | 0.128 | 0.757 | 0.148 (inactive) |
| COc1ccccc1CN1C(=O)c2ccccc2[C@@H](C(=O)NCc2ccccc2)[C@@H]1c1ccc(CO)cc1 | 0.431 | -0.549 (inactive) | -0.293 | -0.0984 | 0.544 | 1.15 | 1.54 | 1.09 | -0.353 | 0.305 | 1.99 | 0.464 | 0.377 | 0.688 | 0.211 | 0.546 | 1.03 | 0.423 | 0.397 | -0.898 (inactive) |
| [N-]=[N+]=NCc1ccccc1[C@@H]1OC(c2ccc(OCCCO)cc2)=N[C@]1(CCS(=O)(=O)c1ccccc1)C(=O)N1CCOCC1 | 0.923 | -0.244 (inactive) | 0.391 | 0.104 | 0.513 | 2.62 | 0.254 | 1.3 | -0.213 | 1.19 | 3.06 | 1.24 | 0.531 | 1 | 1.16 | 0.138 | -0.191 | 0.186 | 1.24 | -1.43 (inactive) |
